Source: PMC5540273 (PLoS ONE, 2017)
Like-named read-outs stand apart in the source and are kept apart here.

What was measured:
[1] = tested on: BMX; settings: concentration: 1 μM,replicates: in singlicate; n = 1
[2] = tested on: BRAF; settings: concentration: 1 μM,replicates: in singlicate; n = 1
[3] = tested on: T1, BRK; settings: concentration: 1 μM,replicates: in singlicate; n = 1
T1 construct: gene PTK6

[4] = tested on: BRSK1; settings: concentration: 1 μM,replicates: in singlicate; n = 1
[5] = tested on: BRSK2; settings: concentration: 1 μM,replicates: in singlicate; n = 1
[6] = tested on: BTK; settings: n = 1
[7] = tested on: BUB1; settings: concentration: 1 μM,replicates: in singlicate; n = 1
[8] = tested on: CAMK1B; settings: concentration: 1 μM,replicates: in singlicate; n = 1
[9] = tested on: CAMK1D; settings: concentration: 1 μM,replicates: in singlicate; n = 1
[10] = tested on: CAMK1G; settings: concentration: 1 μM,replicates: in singlicate; n = 1
[11] = tested on: CAMK1; settings: concentration: 1 μM,replicates: in singlicate; n = 1
[12] = tested on: CAMK2A; settings: concentration: 1 μM,replicates: in singlicate; n = 1
[13] = tested on: CAMK2B; settings: concentration: 1 μM,replicates: in singlicate; n = 1
[14] = tested on: CAMK2D; settings: concentration: 1 μM,replicates: in singlicate; n = 1
[15] = tested on: CAMK2G; settings: concentration: 1 μM,replicates: in singlicate; n = 1
[16] = tested on: CAMK4; settings: concentration: 1 μM,replicates: in singlicate; n = 1
[17] = tested on: CAMKK1; settings: concentration: 1 μM,replicates: in singlicate; n = 1
[18] = tested on: CAMKK2; settings: concentration: 1 μM,replicates: in singlicate; n = 1
[19] = tested on: CASK; settings: concentration: 1 μM,replicates: in singlicate; n = 1
[20] = tested on: T2, CDC2L1; settings: concentration: 1 μM,replicates: in singlicate; n = 1
T2 construct: gene CDK11B

[21] = concentration: 1 μM,replicates: in singlicate
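Also: KINOMEscan kinase panel screen.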

With `COc1cc(Nc2nccc(N3CCC(NC(=O)c4cccc(C#N)c4)C3)n2)cc(OC)c1OC` (centres unmarked) [GSK1379751] the “%Inh” value [1] was 0%, the “%Inh” value [2] was 0% and the “%Inh” value [3] was 0%. The “%Inh” value [4] was 0%, the “%Inh” value [5] was 100% and the “%Inh” value [6, 21] was 0%. For the same molecule, the “%Inh” value [7] was 61%, the “%Inh” value [8] was 22% and the “%Inh” value [9] was 0%. The “%Inh” value [10] was 0%, the “%Inh” value [11] was 3% and the “%Inh” value [12] was 0%. For the same molecule, the “%Inh” value [13] was 0%, the “%Inh” value [14] was 0% and the “%Inh” value [15] was 17%. For the same molecule, the “%Inh” value [16] was 0%, the “%Inh” value [17] was 0% and the “%Inh” value [18] was 3%. The “%Inh” value [19] was 3% and the “%Inh” value [20] was 0%.

`Cn1cc(-c2cccc3c(N)c(C(N)=O)nnc23)cn1` was tested, and the “%Inh” value [1] was 15%, the “%Inh” value [2] was 30% and the “%Inh” value [3] was 8%. The “%Inh” value [4] was 11%, the “%Inh” value [5] was 18% and the “%Inh” value ([6]; 1 µM) was 86%. For the same molecule, the “%Inh” value [7] was 32%, the “%Inh” value [8] was 0% and the “%Inh” value [9] was 29%. The “%Inh” value [10] was 7%, the “%Inh” value [11] was 33% and the “%Inh” value [12] was 7%. The “%Inh” value [13] was 2%, the “%Inh” value [14] was 15% and the “%Inh” value [15] was 0%. The “%Inh” value [16] was 0%, the “%Inh” value [17] was 5% and the “%Inh” value [18] was 6%. The “%Inh” value [19] was 4% and the “%Inh” value [20] was 1%.

With `CC(=O)Nc1ccc(-c2cc3ncnc(SCC(=O)O)c3s2)cc1` the “%Inh” value [1] was 0%, the “%Inh” value [2] was 4% and the “%Inh” value [3] was 0%. For the same molecule, the “%Inh” value [4] was 28%, the “%Inh” value [5] was 3% and the “%Inh” value [6, 21] was 0%. For the same molecule, the “%Inh” value [7] was 47%, the “%Inh” value [8] was 0% and the “%Inh” value [9] was 0%. The “%Inh” value [10] was 19%, the “%Inh” value [11] was 0% and the “%Inh” value [12] was 55%. For the same molecule, the “%Inh” value [13] was 58%, the “%Inh” value [14] was 21% and the “%Inh” value [15] was 18%. The “%Inh” value [16] was 23%, the “%Inh” value [17] was 90.6% and the “%Inh” value [18] was 92.3%. For the same molecule, the “%Inh” value [19] was 8% and the “%Inh” value [20] was 9%.

With `COc1cc2nccc(Nc3ccc(Oc4ccccc4)cc3)c2cc1OC.Cl` [GI261656] the “%Inh” value [1] was 36%, the “%Inh” value [2] was 0% and the “%Inh” value [3] was 96.1%. The “%Inh” value [4] was 0%, the “%Inh” value [5] was 0% and the “%Inh” value [6, 21] was 93.3%. For the same molecule, the “%Inh” value [7] was 31%, the “%Inh” value [8] was 23% and the “%Inh” value [9] was 2%. The “%Inh” value [10] was 0%, the “%Inh” value [11] was 20% and the “%Inh” value [12] was 0%. The “%Inh” value [13] was 0%, the “%Inh” value [14] was 16% and the “%Inh” value [15] was 18%. For the same molecule, the “%Inh” value [16] was 0%, the “%Inh” value [17] was 7% and the “%Inh” value [18] was 17%. For the same molecule, the “%Inh” value [19] was 0% and the “%Inh” value [20] was 0%.

For `OCCn1cc(-c2cnc3nnn(Cc4ccc5ncccc5c4)c3n2)cn1`, the “%Inh” value [1] was 0%, the “%Inh” value [2] was 1% and the “%Inh” value [3] was 0%. The “%Inh” value [4] was 22%, the “%Inh” value [5] was 0% and the “%Inh” value [6, 21] was 0%. For the same molecule, the “%Inh” value [7] was 0%, the “%Inh” value [8] was 0% and the “%Inh” value [9] was 4%. The “%Inh” value [10] was 0%, the “%Inh” value [11] was 0% and the “%Inh” value [12] was 0%. The “%Inh” value [13] was 0%, the “%Inh” value [14] was 0% and the “%Inh” value [15] was 0%. For the same molecule, the “%Inh” value [16] was 0%, the “%Inh” value [17] was 0% and the “%Inh” value [18] was 0%. For the same molecule, the “%Inh” value [19] was 0% and the “%Inh” value [20] was 11%.

With `CN1CCN(CCNc2nc3cc(Oc4ccc(NC(=O)Nc5cc(C(F)(F)F)ccc5F)cc4)ccc3[nH]2)CC1.Cl.Cl` [GW768504] the “%Inh” value [1] was 0%, the “%Inh” value [2] was 0% and the “%Inh” value [3] was 0%. The “%Inh” value [4] was 0%, the “%Inh” value [5] was 6% and the “%Inh” value [6, 21] was 0%. The “%Inh” value [7] was 0%, the “%Inh” value [8] was 0% and the “%Inh” value [9] was 0%. For the same molecule, the “%Inh” value [10] was 4%, the “%Inh” value [11] was 15% and the “%Inh” value [12] was 0%. The “%Inh” value [13] was 0%, the “%Inh” value [14] was 0% and the “%Inh” value [15] was 0%. The “%Inh” value [16] was 20%, the “%Inh” value [17] was 0% and the “%Inh” value [18] was 0%. The “%Inh” value [19] was 16% and the “%Inh” value [20] was 0%.

`Cc1ccc(CC(=O)N2CCc3cc(-c4cn(C)c5ncnc(N)c45)ccc32)cc1` [GSK2634758] was tested, and the “%Inh” value [1] was 12%, the “%Inh” value [2] was 0% and the “%Inh” value [3] was 78%. For the same molecule, the “%Inh” value [4] was 2%, the “%Inh” value [5] was 0% and the “%Inh” value [6, 21] was 15%. For the same molecule, the “%Inh” value [7] was 12%, the “%Inh” value [8] was 0% and the “%Inh” value [9] was 19%. For the same molecule, the “%Inh” value [10] was 23%, the “%Inh” value [11] was 7% and the “%Inh” value [12] was 0%. The “%Inh” value [13] was 0%, the “%Inh” value [14] was 16% and the “%Inh” value [15] was 22%. For the same molecule, the “%Inh” value [16] was 0%, the “%Inh” value [17] was 5% and the “%Inh” value [18] was 19%. The “%Inh” value [19] was 7% and the “%Inh” value [20] was 0%.

With `Cc1cccc(-c2nc(Nc3ccncc3)c3sccc3n2)n1` [GW869641] the “%Inh” value [1] was 11%, the “%Inh” value [2] was 36% and the “%Inh” value [3] was 6%. For the same molecule, the “%Inh” value [4] was 0%, the “%Inh” value [5] was 7% and the “%Inh” value [6, 21] was 58%. The “%Inh” value [7] was 54%, the “%Inh” value [8] was 16% and the “%Inh” value [9] was 24%. The “%Inh” value [10] was 7%, the “%Inh” value [11] was 24% and the “%Inh” value [12] was 3%. The “%Inh” value [13] was 9%, the “%Inh” value [14] was 14% and the “%Inh” value [15] was 18%. For the same molecule, the “%Inh” value [16] was 0%, the “%Inh” value [17] was 11% and the “%Inh” value [18] was 23%. The “%Inh” value [19] was 21% and the “%Inh” value [20] was 6%.

`O=C(NOCC1CC1)c1cc(Br)c(F)c(F)c1Nc1ccc(I)cc1Cl` was tested, and the “%Inh” value [1] was 0%, the “%Inh” value [2] was 0% and the “%Inh” value [3] was 0%. For the same molecule, the “%Inh” value [4] was 0%, the “%Inh” value [5] was 0% and the “%Inh” value [6, 21] was 0%. The “%Inh” value [7] was 0%, the “%Inh” value [8] was 0% and the “%Inh” value [9] was 0%. The “%Inh” value [10] was 0%, the “%Inh” value [11] was 0% and the “%Inh” value [12] was 0%. The “%Inh” value [13] was 0%, the “%Inh” value [14] was 0% and the “%Inh” value [15] was 0%. The “%Inh” value [16] was 0%, the “%Inh” value [17] was 0% and the “%Inh” value [18] was 0%. The “%Inh” value [19] was 0% and the “%Inh” value [20] was 0%.

`Cl.Cl.NC[C@H](CC1CCCCC1)NC(=O)c1ccc(-c2ccnc3[nH]ccc23)s1` [GSK1581428] was tested, and the “%Inh” value [1] was 2%, the “%Inh” value [2] was 0% and the “%Inh” value [3] was 5%. For the same molecule, the “%Inh” value [4] was 11%, the “%Inh” value [5] was 17% and the “%Inh” value [6, 21] was 0%. The “%Inh” value [7] was 44%, the “%Inh” value [8] was 0% and the “%Inh” value [9] was 36%. For the same molecule, the “%Inh” value [10] was 9%, the “%Inh” value [11] was 37% and the “%Inh” value [12] was 0%. The “%Inh” value [13] was 0%, the “%Inh” value [14] was 7% and the “%Inh” value [15] was 5%. The “%Inh” value [16] was 0%, the “%Inh” value [17] was 40% and the “%Inh” value [18] was 27%. The “%Inh” value [19] was 4% and the “%Inh” value [20] was 0%.
